Assay [1] has as its target Tyrosine-protein kinase SYK (Homo sapiens) (UniProt P43405). Particulars: at 10 µM.
Assay [2] deals with T1, Mitogen-activated protein kinase kinase kinase 7 (Homo sapiens) (UniProt O43318).
T1 sequence (whole entry): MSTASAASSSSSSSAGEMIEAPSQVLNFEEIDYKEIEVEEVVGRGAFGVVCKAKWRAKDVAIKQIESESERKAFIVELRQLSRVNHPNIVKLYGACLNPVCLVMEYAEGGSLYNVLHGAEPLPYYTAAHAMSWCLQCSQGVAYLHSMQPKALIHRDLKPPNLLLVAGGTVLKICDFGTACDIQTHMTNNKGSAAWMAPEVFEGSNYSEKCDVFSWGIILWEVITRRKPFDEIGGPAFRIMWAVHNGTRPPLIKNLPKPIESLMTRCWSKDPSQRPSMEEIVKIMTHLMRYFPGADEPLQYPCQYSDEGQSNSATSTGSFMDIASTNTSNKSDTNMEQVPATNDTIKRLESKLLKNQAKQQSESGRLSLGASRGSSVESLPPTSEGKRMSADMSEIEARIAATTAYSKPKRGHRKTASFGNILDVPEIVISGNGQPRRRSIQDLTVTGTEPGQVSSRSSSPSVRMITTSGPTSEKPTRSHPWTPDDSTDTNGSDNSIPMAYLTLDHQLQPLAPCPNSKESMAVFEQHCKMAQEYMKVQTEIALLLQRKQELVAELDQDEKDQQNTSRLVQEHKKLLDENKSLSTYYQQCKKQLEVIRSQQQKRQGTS
Particulars: at 1 µM.

In assay [3] the target is T1, Mitogen-activated protein kinase kinase kinase 7 (Homo sapiens). Conditions: at 10 µM.
Assay [4] deals with T2, Serine/threonine-protein kinase TAO1 (Homo sapiens) (UniProt Q7L7X3).
T2 sequence (whole entry): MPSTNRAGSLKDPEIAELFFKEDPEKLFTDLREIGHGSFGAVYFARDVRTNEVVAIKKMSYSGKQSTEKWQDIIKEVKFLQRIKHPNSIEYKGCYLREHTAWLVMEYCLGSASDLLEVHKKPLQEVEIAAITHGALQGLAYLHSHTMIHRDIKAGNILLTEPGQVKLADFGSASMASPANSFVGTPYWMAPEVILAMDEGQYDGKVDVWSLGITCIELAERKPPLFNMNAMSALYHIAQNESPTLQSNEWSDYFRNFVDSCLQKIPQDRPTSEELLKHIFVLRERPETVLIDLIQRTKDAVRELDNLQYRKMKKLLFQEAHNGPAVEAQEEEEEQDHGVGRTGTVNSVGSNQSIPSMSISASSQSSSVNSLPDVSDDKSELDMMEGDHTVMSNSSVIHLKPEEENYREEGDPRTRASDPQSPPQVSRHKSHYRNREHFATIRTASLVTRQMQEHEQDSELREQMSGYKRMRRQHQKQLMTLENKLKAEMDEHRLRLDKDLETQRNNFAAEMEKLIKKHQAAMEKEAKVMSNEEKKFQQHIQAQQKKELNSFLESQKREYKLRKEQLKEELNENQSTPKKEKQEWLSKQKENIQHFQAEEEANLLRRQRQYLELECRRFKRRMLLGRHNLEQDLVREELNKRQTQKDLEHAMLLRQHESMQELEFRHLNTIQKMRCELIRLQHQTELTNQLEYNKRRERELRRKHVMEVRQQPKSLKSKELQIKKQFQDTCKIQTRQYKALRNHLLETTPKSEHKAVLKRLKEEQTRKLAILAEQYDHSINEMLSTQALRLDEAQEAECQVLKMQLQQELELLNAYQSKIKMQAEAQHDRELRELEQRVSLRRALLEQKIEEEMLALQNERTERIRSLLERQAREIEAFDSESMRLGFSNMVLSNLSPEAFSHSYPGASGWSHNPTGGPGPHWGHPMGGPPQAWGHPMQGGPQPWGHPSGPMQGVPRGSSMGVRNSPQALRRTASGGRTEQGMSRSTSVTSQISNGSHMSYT
Particulars: at 1 µM.

For assay [5], the target named is T2, Serine/threonine-protein kinase TAO1 (Homo sapiens). Particulars: at 10 µM.
In assay [6] the target is T3, Serine/threonine-protein kinase TAO2 (Homo sapiens) (UniProt Q9UL54).
T3 sequence (whole entry): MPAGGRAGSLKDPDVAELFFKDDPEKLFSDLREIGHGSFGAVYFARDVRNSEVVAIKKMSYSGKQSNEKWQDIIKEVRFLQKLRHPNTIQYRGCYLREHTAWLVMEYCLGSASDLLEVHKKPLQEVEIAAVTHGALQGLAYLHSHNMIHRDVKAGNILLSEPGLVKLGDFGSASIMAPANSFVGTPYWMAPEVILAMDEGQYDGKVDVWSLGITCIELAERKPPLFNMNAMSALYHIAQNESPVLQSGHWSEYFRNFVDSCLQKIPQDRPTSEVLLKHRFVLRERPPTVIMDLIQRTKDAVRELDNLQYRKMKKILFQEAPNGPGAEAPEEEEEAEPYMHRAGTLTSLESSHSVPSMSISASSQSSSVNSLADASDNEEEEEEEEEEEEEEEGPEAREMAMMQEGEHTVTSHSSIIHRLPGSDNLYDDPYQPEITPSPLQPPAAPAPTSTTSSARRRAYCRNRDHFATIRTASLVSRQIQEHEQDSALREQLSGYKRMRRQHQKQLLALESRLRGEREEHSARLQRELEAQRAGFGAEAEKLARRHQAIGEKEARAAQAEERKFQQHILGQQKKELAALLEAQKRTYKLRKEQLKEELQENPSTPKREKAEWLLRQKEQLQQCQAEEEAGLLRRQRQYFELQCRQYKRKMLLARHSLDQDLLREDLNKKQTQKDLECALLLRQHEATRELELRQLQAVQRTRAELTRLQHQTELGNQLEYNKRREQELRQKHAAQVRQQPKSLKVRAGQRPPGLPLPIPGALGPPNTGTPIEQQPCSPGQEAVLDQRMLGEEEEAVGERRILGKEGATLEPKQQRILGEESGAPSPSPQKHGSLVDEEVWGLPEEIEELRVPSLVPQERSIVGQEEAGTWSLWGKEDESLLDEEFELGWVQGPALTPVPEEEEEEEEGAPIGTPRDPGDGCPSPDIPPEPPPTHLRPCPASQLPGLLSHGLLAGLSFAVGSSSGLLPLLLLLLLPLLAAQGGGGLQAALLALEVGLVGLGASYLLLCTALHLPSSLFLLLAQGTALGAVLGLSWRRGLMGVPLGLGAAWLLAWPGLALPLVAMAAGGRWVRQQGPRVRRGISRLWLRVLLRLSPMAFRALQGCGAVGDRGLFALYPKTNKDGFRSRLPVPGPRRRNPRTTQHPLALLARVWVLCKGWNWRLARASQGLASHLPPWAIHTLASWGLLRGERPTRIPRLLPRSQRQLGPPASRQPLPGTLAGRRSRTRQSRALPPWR
Conditions: at 1 µM.

Assay [7] concerns the target T3, Serine/threonine-protein kinase TAO2 (Homo sapiens). Conditions: at 10 µM.
For assay [8], the target named is T4, Serine/threonine-protein kinase TAO3 (Homo sapiens) (UniProt Q9H2K8).
T4 sequence (whole entry): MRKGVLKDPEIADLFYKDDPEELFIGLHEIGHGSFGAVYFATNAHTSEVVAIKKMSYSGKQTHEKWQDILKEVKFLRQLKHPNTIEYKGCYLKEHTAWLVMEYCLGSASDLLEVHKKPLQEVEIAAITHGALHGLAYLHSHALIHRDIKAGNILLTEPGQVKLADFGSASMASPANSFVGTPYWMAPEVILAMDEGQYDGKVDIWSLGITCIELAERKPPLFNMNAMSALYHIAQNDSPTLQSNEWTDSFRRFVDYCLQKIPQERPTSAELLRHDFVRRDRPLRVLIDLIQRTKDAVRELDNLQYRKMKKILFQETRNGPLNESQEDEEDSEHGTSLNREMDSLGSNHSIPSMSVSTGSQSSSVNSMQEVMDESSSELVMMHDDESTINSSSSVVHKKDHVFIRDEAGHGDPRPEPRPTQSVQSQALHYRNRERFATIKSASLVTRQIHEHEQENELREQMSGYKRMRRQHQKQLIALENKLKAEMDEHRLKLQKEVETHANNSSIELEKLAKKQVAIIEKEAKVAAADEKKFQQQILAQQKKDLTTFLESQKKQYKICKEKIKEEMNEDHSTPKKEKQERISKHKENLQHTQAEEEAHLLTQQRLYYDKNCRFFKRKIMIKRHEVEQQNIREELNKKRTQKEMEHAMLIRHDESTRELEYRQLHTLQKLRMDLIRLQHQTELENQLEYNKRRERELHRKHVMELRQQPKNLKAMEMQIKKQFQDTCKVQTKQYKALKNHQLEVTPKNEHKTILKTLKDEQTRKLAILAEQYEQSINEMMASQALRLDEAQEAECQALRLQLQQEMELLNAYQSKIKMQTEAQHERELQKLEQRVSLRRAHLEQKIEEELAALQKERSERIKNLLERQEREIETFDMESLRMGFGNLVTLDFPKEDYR
Particulars: at 1 µM.

Assay [9] addresses T4, Serine/threonine-protein kinase TAO3 (Homo sapiens). Particulars: at 10 µM.
Assay [10] deals with T5, Serine/threonine-protein kinase TBK1 (Homo sapiens) (UniProt Q9UHD2).
T5 sequence (whole entry): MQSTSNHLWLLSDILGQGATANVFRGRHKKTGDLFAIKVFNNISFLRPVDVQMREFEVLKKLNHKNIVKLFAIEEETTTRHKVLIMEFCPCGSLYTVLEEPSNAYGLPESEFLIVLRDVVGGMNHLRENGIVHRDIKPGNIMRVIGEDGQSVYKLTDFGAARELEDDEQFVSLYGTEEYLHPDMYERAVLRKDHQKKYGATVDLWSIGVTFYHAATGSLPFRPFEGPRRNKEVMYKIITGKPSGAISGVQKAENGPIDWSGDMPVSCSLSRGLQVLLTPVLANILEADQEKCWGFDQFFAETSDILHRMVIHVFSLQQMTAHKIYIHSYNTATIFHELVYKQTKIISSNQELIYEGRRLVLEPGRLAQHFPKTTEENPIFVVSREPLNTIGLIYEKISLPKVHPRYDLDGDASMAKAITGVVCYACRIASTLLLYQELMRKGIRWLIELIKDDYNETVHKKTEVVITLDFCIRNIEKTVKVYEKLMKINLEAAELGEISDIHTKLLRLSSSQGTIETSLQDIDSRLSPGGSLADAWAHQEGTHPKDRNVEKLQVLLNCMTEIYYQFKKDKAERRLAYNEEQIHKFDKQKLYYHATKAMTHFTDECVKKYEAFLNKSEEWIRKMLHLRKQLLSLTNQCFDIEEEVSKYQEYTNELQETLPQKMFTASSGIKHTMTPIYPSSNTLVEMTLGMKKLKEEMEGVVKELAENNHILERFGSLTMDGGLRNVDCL
Particulars: at 1 µM.

SMILES strings stand for the structures.

For `COc1cc2ncnc(Nc3ccc(O)c(Br)c3)c2cc1OC`, the residual activity came to 68% in [1]; 81% in [2]; 62% in assay [3]; 86% in assay [4]; 48% in assay [5]; 98% in assay [6]. The residual activity in assay [7] was 75%; in assay [8], 82%; in assay [9] it was 61%; in assay [10], 41%.
